In the supplement of paper PMC6555819:

System: THRa:RXRa (NR concentration 90 nM, RXRa partner concentration 90 nM)
Experiment: PBM binding z-score (relative to random genomic background probes); higher = stronger binding; sequences stand for … in GC…GCGATTGACAGCGTAGAATGAAGG
Method in brief: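 Binding buffer was PBS pH 7.4 with 2% milk, 0.02% Triton X-100, 1 mM DTT, 0.2 mg/mL BSA and 0.4 mg/ml salmon testes DNA. In it, ligand-free nuclear receptor dimers were incubated 1 h on custom Agilent 4×180K protein-binding microarrays carrying double-stranded probes. Antibodies against each partner (one per run) detected binding, and z-scores were calculated against random background probes after regression normalization of scanned fluorescence.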

Compared with TCATATAGGTTATACAGGTGAAAGTCGGCATCTA, AGAACGAAGGCACGCTGAGTTGATAGCAGAGTAG is lower in PBM binding z-score: 1.92 for the first, -0.717 for the second.

Compared with CGTCAAAGTTCAACTACGGTAACGTAAAGCACGC, AGAATGAGGTTATTAAGATAAGGGAATTGCGGTC is lower in PBM binding z-score: 4.23 for the first, 1.95 for the second.

Compared with TTACCAAGGTGAGCTGAGGACGTTGATCCAACTC, TAGCGTAGGTCATGCGGGCCAGTATAGTGTCGGC is lower in PBM binding z-score: 4.53 for the first, 2.27 for the second.

Compared with TCAGATAGGTAAAAGGTGAAAGTCGGTGTGGTAA, GCTTGTAGACCAAGGTTAAGAAAGACTAAGCTAA is lower in PBM binding z-score: 1.76 for the first, 0.969 for the second.

First: CCGACTGGGGCAAAGGTTACAATACTCAGTACGA
Second: CCTACTGGGCCACGAAAGGTCACTGATTCAGTGA
The PBM binding z-score of the first is lower: 1.8 for the first, 3.84 for the second.

Going from GGAACGATGGCAAAGTTGATAGCATCTGTCGACG to ATCTCTAGGTAACCAAGTTCAGTTAATGCCGAAC, the PBM binding z-score rises from -0.533 to 1.97.

Going from ATATGAAGGTTAAGGGTCATTCAGGTTGGTTCGC to CCGACTGGGGCAAACGTTACCATACTCAGTACGA, the PBM binding z-score falls from 3.95 to -0.227.

Going from TCATATAGGTAAAGGTCAAAGTCGAACGATATGA to TCGAGCAGGTTAGGGGCATTCAGAATGGCGTCGA, the PBM binding z-score falls from 3.68 to 0.723.

First: ACAGACAGGTGATGGAGGTAACTCAGGCTATCAT
Second: ACTCGGAGGACAAAGGTCAGTGCTACGCCAGTGA
The PBM binding z-score of the first is lower: 1.05 for the first, 3.38 for the second.

Compared with CCTACTGGGCCAGAAAGGTCATTGATGCCGATAA, TTACCAAGGTGACAGGTCGTTGATGCACGCCTTG is lower in PBM binding z-score: 2.88 for the first, 2.19 for the second.

First: CTCGAAAGGTCGTGCTCAGGGGAGTATACCAAAC
Second: ACTTGCGGGTCAACGAGGTTATAGCACGCGTATA
The PBM binding z-score of the first is lower: 2.77 for the first, 3.81 for the second.

Compared with CCTACTGGGCCATTCACAGGTCATTGATCATATG, CCAGACAGGTGAGAAGGTAACTCAACCTCGATTA is lower in PBM binding z-score: 2.01 for the first, 0.724 for the second.

Compared with TCTTGTAGATCAACAGGAGGTTTAGAAAGATCGA, TCTATTAGTTGATTAGGGAAACCGAAACAGCGGA is higher in PBM binding z-score: -0.426 for the first, 0.12 for the second.

Going from CTACCAACGTGAACAAGGTCGTTGATTACTATTC to GCTAGCAGGCCATTCGGGTCACTCAATGACGGGC, the PBM binding z-score rises from 1.82 to 3.09.

First: TGGAGTAGGTTAGTCGGGGCATTCAGCCAACATA
Second: ATATCTAGGTAAAGATAGTTCAGTGAATGCAAAT
The PBM binding z-score of the first is higher: 1.48 for the first, 0.642 for the second.

First: TCTTGTAGATCAAAGGTGAAGAAAGCCGAAGCCT
Second: TCTTGTAGATCACCAGGAGGTTAAGAAAGATCGA
The PBM binding z-score of the first is lower: 0.776 for the first, 1.01 for the second.

First: AGTCAAAGTTCACTGGGTAACGTAAGATTCAGCT
Second: ATCTCTACGTAACAAGTTCAGTGAAAGAGAGGAC
The PBM binding z-score of the first is higher: 1.92 for the first, 1.07 for the second.

Compared with CCTAGCAGGCAAATCTGGGTCACTCAAGGCTTGA, CCTTACGGGTCACGAGGTGATAGCACGACGAGCG is higher in PBM binding z-score: 2.89 for the first, 3.48 for the second.

Going from TAGCCTAGGTTATTGGGCCAGTATAGTACGCATC to ACTATTAGTTGACTTAGGGCAACCTATACGACGC, the PBM binding z-score rises from 0.29 to 1.72.

ACAGACAGGTGAGTCAAGGTAACTCAGCTGGACG was tested, and the PBM binding z-score was 3.73.
